Source: PubChem
Giardia FBPA inh: Giardia lamblia aldolase inhibition. purified Giardia FBPA. Potency, µM (top dose mostly 59.6 µM), inactives show at the top dose activity, negative = inhibition, actives largely listed as inhibitors. 290,000 compounds, 0.71% hits. AID 2451; further: potency means the concentration at half of the fitted maximal effect; on the % scale 0 is the no-effect control and ±100 the full control effect; nearly all actives have a fitted effect of over 55% in size
Target sequence (A8B2U2 whole entry, looked up): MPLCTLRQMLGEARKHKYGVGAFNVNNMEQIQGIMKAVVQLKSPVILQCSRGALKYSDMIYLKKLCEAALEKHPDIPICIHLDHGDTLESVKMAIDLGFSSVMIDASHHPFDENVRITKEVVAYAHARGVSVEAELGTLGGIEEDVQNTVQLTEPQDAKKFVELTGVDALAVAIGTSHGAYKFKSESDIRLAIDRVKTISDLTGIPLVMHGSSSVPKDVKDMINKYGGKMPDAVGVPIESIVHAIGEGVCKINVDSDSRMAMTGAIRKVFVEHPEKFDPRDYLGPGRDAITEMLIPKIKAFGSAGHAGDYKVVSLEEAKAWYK
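Giardia FBPA (40 nM reagent) was preincubated 10 min at RT with compound (up to 57.5 uM final), then substrate plus GAPDH/TPI/NAD/arsenate coupling system with diaphorase/resazurin was added; resorufin fluorescence (525/598 nm) was read after 20 min.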
Pf growth 48h: P. falciparum growth inhibition at 48 hours (one generation). Potency, µM (highest dose often 28.7 µM), inactives show at the highest dose activity change, negative = inhibition, hits mostly inhibitors. P. falciparum luciferase growth in erythrocytes, 48 h. 310,000 compounds, 5.9% hits; further: potency means the concentration at half of the fitted maximal effect; on the % scale 0 is the no-effect control and ±100 the full control effect
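First compound was added to culture medium, then infected red cells at 0.1% parasitemia and 2% hematocrit (final). After incubation at 37 C under 5% CO2, luciferase detection reagent was dispensed and light output recorded.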
CHX counter: affects cycloheximide protein synthesis inhibition readout, counter-screen. cell reporter, cycloheximide protein synthesis inhibition counterscreen. max response, %. 300,000 compounds, 12% hits; in the data active means max response mostly above about 13%, no sharp cut-off; inactive means mostly below about 14%; further: read at 38.3 µM for the half of the compounds with a filed dose; 0% is about no effect
Pf growth 96h: P. falciparum growth inhibition at 96 hour, primary screen for plastid delayed-death inhibitors | AID 504834 | P. falciparum luciferase reporter growth, 96 h | 320,000 compounds, 6.9% hits | Potency, µM (series often up to 28.7 µM), without a hit: at the top dose activity change, negative = inhibition, actives largely listed as inhibitors; further: potency means the concentration at half of the fitted maximal effect; on the % scale 0 is the no-effect control and ±100 the full control effect
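Two parasite generations (96 h, 37 C, 5% CO2) of compound exposure in infected erythrocytes (0.05% parasitemia, 2% hematocrit). Luciferase-reporter P. falciparum; decreased luminescence indicates inhibited growth, aimed at apicoplast-acting delayed death.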
NS1 inh: inhibitors of influenza NS1 protein function | Potency, µM (titrated, usually from 46.1 µM), for the others: at the highest dose activity, positive = more growth | 270,000 compounds, 0.4% hits | AID 2326; calls by dose curve; further: potency means the concentration at half of the fitted maximal effect; actives are rising curves; nearly all actives have a fitted effect of over 50% in size
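S. cerevisiae expressing influenza A NS1, grown in glucose, washed, then diluted 1:100 into pH 6.0 -URA galactose medium with 23 nl compound. Growth recovery read as OD600; NS1-free strain serves as control.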
Shiga toxin inh: blocks Shiga toxin action in Vero cells | inhibition, % at 38.7 µM | 290,000 compounds, 9.2% hits | AID 2315 | Vero cells, Shiga toxin protein synthesis inhibition reporter; in the data active means inhibition mostly above about 28%, no sharp cut-off; inactive means mostly below about 43%; further: 0% is about no effect
Starred values were filed as active, the others as inactive; i = inactive; ? = inconclusive; . = no result shown. Compounds with a hit are over-represented: about 21% of the library has one in this group of screens. Unless noted, the call rests on the fitted dose curve; in most records, active means well fitted curve in the direction sought with a large enough effect; inconclusive means small, poorly fitted or top-dose-only effect, or another doubt; inactive means no such curve, though single readings can be large; an effect the other way counts as inactive or inconclusive.

SMILES	Giardia FBPA inh	Pf growth 48h	CHX counter	Pf growth 96h	NS1 inh	Shiga toxin inh
CSc1ncc(C(=O)Nc2ccccc2C)c(C)n1	-3%	10%	-3	-17%	2%	8
Cc1csc2ncc(C(=O)NCCc3ccccc3)c(=O)n12	13%	122%	45*	117%	-3%	48*
CCc1nc(SCC(=O)Nc2ccccc2OC)c2c(C)c(C)sc2n1	-1%	13µM*	-2	8%	-4%	21
COc1ccc(C(=S)Nc2ccc(C)cc2)cc1	-1%	120%	51*	i	-3%	79*
S=C(Nc1ccccc1Cl)N1CCC(c2ccccc2)C1 (stereo not drawn)	5%	202%	44*	8%	.	131*
CCCN(CCC)C(=O)c1cn(C)c2ccc(S(=O)(=O)N3CCCC3)cc2c1=O	.	7%	-5	?	2%	-5
O=C(CSc1nnc(Cc2cccs2)n1CCc1ccccc1)N1CCCc2ccccc21	2%	9.3µM*	12	.	-4%	-22
c1ccc(-c2ncc(-c3ccn[nH]3)s2)cc1	1%	334%	46*	475%	.	93*
COc1ccc(S(=O)(=O)N(CC(=O)NCc2ccncc2)c2ccc(C)cc2)cc1Br	-9%	1%	-6	-22%	-15%	-6
Cc1cc(C)cc(NC(=S)N2CCC(NC(=O)c3ccccc3C)CC2)c1	-3%	5%	-3	15%	-1%	-23
CC1CCCCN1CCn1c(=S)[nH]c2cc3c(cc2c1=O)OCO3 (stereo not drawn)	-16%	-2%	6	4%	.	16
COc1ccc(NC(=O)Nc2nccs2)cc1	-6%	128%	32*	.	-3%	85*
CCCCN1C(=S)NC[C@@H]1Cc1cccc2ccccc12	0%	-10%	18*	?	-40%	60*
c1ccc(OCCOCCSc2ncccn2)cc1	1%	54%	20*	-11%	-14%	45
CSCCC(=O)Nc1ccc(C(C)=O)cc1	-1%	83%	27*	104%	0%	114
CC1(NC(=O)c2ccccc2)CCN(CCCc2ccccc2)C1=O (stereo not drawn)	.	26%	.	?	.	.
CCCCCOC(=O)c1ccc(OC(=O)c2cncc(Br)c2)cc1	1%	54%	21*	0%	-9%	27
Cc1ccc(CCNC(=O)C2CCN(S(=O)(=O)N3CCOCC3)CC2)cc1	.	3%	-2	?	-7%	12
CC1CC(C)CN(S(=O)(=O)c2ccc3c(c2)oc(=O)n3CC(=O)NCc2cccnc2)C1 (stereo not drawn)	4%	?	-2	10µM*	3%	-13
Cc1ccc(N2Cc3ccccc3C2=O)cc1	7%	-14%	25*	47%	-41%	24
NS(=O)(=O)c1cc(C(=O)OCC(=O)Nc2ccc(N3CCCCC3)cc2)ccc1Cl	-5%	43%	13*	43%	-1%	7
Cc1ccc(Nc2nc(C)c(CCC(C)C)c(=O)[nH]2)cc1	-5%	?	15	17%	9%	4
CC(=O)Nc1nc2c(C)c(Cl)ccc2s1	4%	7%	-2	23%	-4%	-4
C/C(=N\OC(=O)NC(C)C)c1sc(-c2ccccc2)nc1C	7%	41%	26*	24%	-145%	52
Cc1ccc(S(=O)(=O)N2CCN(c3nc(CN4CCCC4)nc4sc(C)c(C)c34)CC2)cc1	.	4.7µM*	.	?	.	.
SMILES	Giardia FBPA inh	Pf growth 48h	CHX counter	Pf growth 96h	NS1 inh	Shiga toxin inh
O=C(Nc1ccc(F)c(Cl)c1)NC1CC1	-1%	-19%	7	5%	?	40
COc1ccc(C(=O)c2coc3ccc(OC(C)=O)cc23)cc1	3%	212%	27*	153%	-3%	72*
COc1cccc(COC(=O)Nc2ccccc2F)c1	7%	263%	29*	330%	-33%	117*
COc1ccc(C(=O)NCCS(=O)(=O)N2CCCCCC2)cc1	.	-1%	.	4%	.	.
Cc1ccc(N(Cc2cc3ccc(C)cc3[nH]c2=O)C(=O)c2ccco2)cc1	1%	-11%	-1	239%	2%	-3
C(=N\Nc1ccccn1)/c1cccnc1	?	32%	24*	?	5%	.
COc1cccc(N2CCN(c3nc(-c4ccccc4C)cc(=O)[nH]3)CC2)c1	15%	?	1	?	-28%	8
O=S(=O)(c1ccc(-c2ccon2)s1)N1CCN(c2ccncc2)CC1	14%	1.3µM*	0	5%	?	-18
Nc1ncnc2n[nH]c(Nc3ccc(F)cc3)c12	2%	.	-6	.	.	-12
O=C(NC(=S)Nn1cnnc1)c1ccccc1	.	39%	.	71%	.	.
COc1ccc(NC(=O)Nc2nnc(CC(=O)Nc3ccccc3)s2)cc1	3%	8%	2	-15%	-1%	1
COc1cccc(-c2cc(=O)c3cc(NC(=O)c4ccc(Cl)cc4)ccc3[nH]2)c1	0%	0%	-2	10%	3%	-12
COc1cccc(/C=N/NC(=S)NC2CC3CC2C2C=CCC32)c1O (stereo not drawn)	3%	2.3µM*	35*	1.3µM*	-1%	87*
COc1ccc2nccc(SCC(=O)O)c2c1	.	.	.	.	0%	.
O=C(c1ccc(F)cc1F)N1CCN(c2ncccn2)CC1	2%	36%	-2	123%	7%	-21
CCn1cc(C(=O)NCCc2ccc(Cl)cc2)c(=O)c2ccc(C)nc21	8%	-3%	-3	8%	-7%	-7
Cc1ccc(N(C)C2=NC(=O)CS2)cc1Cl	-3%	2.1µM*	-2	?	3%	.
Cc1cc(C(=O)Cn2nc(C(=O)O)c3ccccc3c2=O)c(C)n1-c1ccccc1	2%	99%	59*	103%	16%	95*
O=C1COc2ccc(S(=O)(=O)N3CCN(c4ccccc4)CC3)cc2N1	.	-1%	-11	?	8%	-6
CC1CC(C)CN(C(=O)CSc2nnc(N)s2)C1 (stereo not drawn)	-1%	-24%	-2	40%	8%	-5
Cc1cc(C)c(C)c(S(=O)(=O)Nc2ccccc2C(=O)NCCCN2CCOCC2)c1C	-3%	?	-3	-9%	.	-15
CCC(=O)Nc1cccc(C2=NN(c3ccccc3)C(c3ccc(OC)cc3)C2)c1 (stereo not drawn)	-1%	?	2	13µM*	4%	-15
COc1cc2c(cc1OC)C(c1cc3cc4c(cc3[nH]c1=O)OCO4)N(C(=O)C1CC1)CC2 (stereo not drawn)	-3%	13µM*	-2	18%	1%	9
